# PubChem BioAssay (EPA / NIEHS)
# Calls of active or inactive are those of the source. How the source made its calls: active means hit-call score of the fitted dose curve at least 0.9, where 1 is the maximum; inactive means score below 0.9.
# Target: Transcription factor Sp1 (Homo sapiens) (UniProt P08047)
# Experiment: ATG_Sp1_CIS: Attagene CIS-FACTORIAL HepG2 Assay for human Specificity Protein 1 (Sp1) (AID 2282961)
# Settings: HepG2 Sp1 cis-reporter transcription, actives raise or lower the signal
# Protocol: ATG_CIS is a cell-based, multiplexed-readout assay that uses HepG2, a human liver cell line, with measurements taken at 24 hours after chemical dosing in a 24-well plate.ATG_Sp1_CIS is one of 52 assay component(s) measured or calculated from the ATG_CIS assay. It is designed to make measurements of mRNA induction, a form of inducible reporter, as detected with fluorescence intensity signals by Reverse transcription polymerase chain reaction (RT-PCR) and Capillary electrophoresis technology.Data from the assay component ATG_Sp1_CIS was analyzed into 1 assay endpoint. This assay endpoint, ATG_Sp1_CIS, was analyzed with bidirectional fitting relative to DMSO as the negative control and baseline of activity. Using a type of inducible reporter, measures of mRNA for gain or loss-of-signal activity can be used to understand the reporter gene at the transcription factor-level as they relate to the gene SP1. Furthermore, this assay endpoint can be referred to as a primary readout, because this assay has produced multiple assay endpoints where this one serves a reporter gene function. To generalize the intended target to other relatable targets, this assay endpoint is annotated to the dna binding intended target family, where the subfamily is zinc finger.
# Human liver HepG2 cells are transiently transfected with multiple reporter transcription units (MRTUs) in 6-well plates using FuGene 6 reagent (Roche; 3 ml FuGene/1 mg DNA). The MRTU constructs are regulated by a cis-regulating element (promoter). […] A major difference between the CIS and TRANS system is that in CIS activities of endogenous TFs are measured, whereas the TRANS assay evaluates changes in activities of exogenous, chimeric NR-Gal4 proteins. […] At the end of 24 hour incubation, total RNA was isolated using TriZol reagent (Invitrogen). The isolated RNA is then reverse-transcribed using oligo(dT) primer and Mo-MLV reverse transcriptase (Invitrogen) with DNAse I (Ambion) treatment for 30 min. The one-tenth of the produced cDNA was amplified by PCR using Taq DNA polymerase (Invitrogen) and two reporter sequence-specific primers. The PCR products were fluorescently labeled by primer extension with 6-arboxyfluorescein (6-FAM) 5'-labeled reporter sequence-specific primer (2 min at 95 C, 20 s at 68 C and 10 min at 72 C) and these products were digested with 5U of HpaI (New England Biolabs) for 2h at 37 C. The fragments were purified using Qiaquick PCR columns (Qiagen), analyzed on an ABI 3130xL genetic analyzer (Applied Biosystems) with peak positions identified by using a set of X-rhodamine (ROX)-labeled MapMarker1000 molecular weight standards (BioVentures). The raw capillary electrophoresis data was processed using Attagraph software (Attagene).
# Transcription factor Sp1 (Homo sapiens), sequence (P08047 whole entry, looked up): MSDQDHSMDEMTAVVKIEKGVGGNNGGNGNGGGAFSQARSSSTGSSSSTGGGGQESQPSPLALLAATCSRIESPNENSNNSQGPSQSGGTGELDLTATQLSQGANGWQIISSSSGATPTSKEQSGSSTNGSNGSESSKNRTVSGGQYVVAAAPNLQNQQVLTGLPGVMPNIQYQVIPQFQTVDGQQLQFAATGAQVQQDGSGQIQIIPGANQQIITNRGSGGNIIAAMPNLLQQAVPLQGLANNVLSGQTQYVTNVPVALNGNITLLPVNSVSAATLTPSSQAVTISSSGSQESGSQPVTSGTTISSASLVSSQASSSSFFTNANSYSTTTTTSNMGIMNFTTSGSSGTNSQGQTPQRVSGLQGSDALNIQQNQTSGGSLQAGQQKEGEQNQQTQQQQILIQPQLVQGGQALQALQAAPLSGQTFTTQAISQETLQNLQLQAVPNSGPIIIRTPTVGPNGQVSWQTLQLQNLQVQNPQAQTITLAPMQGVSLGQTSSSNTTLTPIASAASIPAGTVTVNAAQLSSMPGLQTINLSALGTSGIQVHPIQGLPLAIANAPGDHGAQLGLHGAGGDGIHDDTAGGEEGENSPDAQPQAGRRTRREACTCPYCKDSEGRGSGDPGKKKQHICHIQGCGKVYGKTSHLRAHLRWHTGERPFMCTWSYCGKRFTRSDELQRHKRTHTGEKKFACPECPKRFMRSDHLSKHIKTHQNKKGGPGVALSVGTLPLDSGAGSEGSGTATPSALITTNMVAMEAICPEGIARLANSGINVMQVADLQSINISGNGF
SMILES,outcome,AC50
CCc1cccc(C)c1N(C(=O)C(=O)O)C(C)COC (stereo not given),inactive,
CCOC(=O)CC(=O)C(F)(F)C(F)(F)F,inactive,
OCC(O)CC(F)(F)C(F)(F)C(F)(F)C(F)(F)C(F)(F)C(F)(F)C(F)(F)C(F)(F)F (stereo not given),inactive,
O=C(c1ccccc1)c1ccc(O)cc1O,inactive,
CCOC(OCC)OCC,inactive,
C[Si](Cl)(Cl)CCC(F)(F)C(F)(F)C(F)(F)C(F)(F)C(F)(F)C(F)(F)F,inactive,
CCCCCCCCCc1ccc(OCCO)cc1,,13.3 µM (active)
CCOCOCC,inactive,
CC(=O)C=O,inactive,
OCC(F)(F)C(F)(F)C(F)(F)C(F)(F)C(F)(F)C(F)(F)CO,inactive,
CC1CCCCC1,inactive,
Cc1ccc(S(=O)(=O)C(I)I)cc1,,9.07 µM (active)
CCN(CC)c1ccc2c(c1)Oc1cc(N(CC)CC)ccc1C21OC(=O)c2ccccc21,inactive,
O=C(O)C(F)(F)C(F)(F)C(F)(F)C(=O)O,inactive,
C=CC(=O)OCC(F)(F)C(F)(F)C(F)(F)COC(=O)C=C,,26.4 µM (active)
CO[Si](C)(CCC(F)(F)C(F)(F)C(F)(F)C(F)(F)C(F)(F)C(F)(F)F)OC,inactive,
CCN(CCO)S(=O)(=O)C(F)(F)C(F)(F)C(F)(F)C(F)(F)C(F)(F)C(F)(F)C(F)(F)C(F)(F)F,inactive,
NC(=O)C(F)(F)C(F)(F)C(F)(F)C(F)(F)C(N)=O,inactive,
C#CC(O)CCC (stereo not given),inactive,
O=C(Cl)c1ccc(Cl)cc1Cl,inactive,

SMILES,outcome,AC50
Nc1cccnc1N,inactive,
O=C1c2c(O)ccc(Nc3ccc(CCO)cc3)c2C(=O)c2c([N+](=O)[O-])ccc(O)c21,inactive,
CCCCCCCCCCCCCCCCC,inactive,
COC(=O)c1ccc(C=O)cc1,inactive,
CC(C)C(=O)OCc1ccccc1,inactive,
Nc1c(Br)cc([N+](=O)[O-])cc1Br,inactive,
CN(N=O)C(=O)N[C@@H]1[C@@H](O)[C@H](O)[C@@H](CO)O[C@@H]1O,inactive,
O=c1cccc[nH]1,inactive,
COc1ccccc1C=O,inactive,
CC(C)OC=O,inactive,
CC(C)(C)c1cc(Cc2cc(C(C)(C)C)c(O)c(C(C)(C)C)c2)cc(C(C)(C)C)c1O,inactive,
CCN=C1C=CC(=C(c2ccc(N(CC)CC)cc2)c2ccc(N(CC)CC)cc2)c2ccccc21,inactive,
Cc1cc(O)c(C(C)(C)C)cc1C(C)(C)C,,11.1 µM (active)
O=C=NCc1cccc(CN=C=O)c1,inactive,
O=S(=O)(O)c1ccc(Cl)cc1,inactive,
OC(O)C(F)(F)C(F)(F)F,inactive,
NC(=O)C(F)(F)C(F)(F)C(F)(F)C(F)F,inactive,
CCCCC(CC)COC(=O)c1ccc(N(C)C)cc1 (stereo not given),inactive,
CCn1c2ccccc2c2ccccc21,,167 µM (active)
CCc1ccc(C)nc1,inactive,
